Test results taken from PubChem BioAssay (NCI).
“And” between values parts separate entries of the source, which are not always exact repeats. Equal entries are not always repeated. About 83,000 compounds went through this panel and 20% of them were active in at least one assay; those are over-represented in the sample as a whole.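 Activity criterion: percent growth below 10, measured after cells in 96-well plates were exposed to a single compound concentration for 48 hours.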 The source made the active and inactive calls.

What follows are molecules tested on ACHN renal (assay: NCI-60 one-dose screen, 48 h (100 = growth as untreated, 0 = no growth, -100 = all killed)). Conditions: 10 µM.
Protocol: Growth inhibition of the ACHN human tumor cell line is measured as a screen for anti-cancer activity. Cells are grown in 96 well plates and exposed to the test compound for 48 hours. Compounds are tested at a single concentration, which is 10^-5 M for most compounds. The reported endpoint is percent growth (GI% or GIPRCNT), where numbers from 0 - 100% represent growth inhibition, and numbers from -100% - 0 represent cell death. For example, a value of 40 represents 60% growth inhibition. A value of 0 means no net growth occurred over the course of the experiment. A value of -40 indicates 40% of cells at the beginning of the experiment died by the end of the experiment. A value of -100 means all cells are dead at the end of the experiment.
NCI-60 Human Tumor Cell Lines Screen was performed using the standard one-dose NCI protocol, which is described in more detail at https://dtp.cancer.gov/discovery_development/nci-60/default.htm.
Compounds with GIPRCNT values below 10 were considered active. Activity score was based on GIPRCNT using the following formula: […]
Score is 0 for GIPRCNT values of 100 or above, 50 for GIPRCNT values of 0, and 100 for GIPRCNT values of -100.

Row | Compound | growth
1 | CS/C(=C\c1ccc(C(=O)c2ccc(C)cc2)n1C)S(C)=O (stereo not given) | 87.4% (inactive)
2 | S=c1nc[nH]c2nc[nH]c12 | 50% (inactive)

Same assay, conditions: 10 µM unless noted

Row | Compound | growth
3 | CN(C)C(=N)N=C(N)N | 92.8% (inactive) and 115% (inactive)
4 | Cc1nc(Nc2ccc(Cl)cc2)c2cnn(-c3ccccc3)c2n1 | 105% (inactive)
5 | CC1(C)OC(=O)C(=Cc2ccc(C#N)cc2)C(=O)O1 | 108% (inactive) and 98.1% (inactive)
6 | Clc1ccc2sc(-c3ccccc3)nc2c1 | 89.6% (inactive)
7 | O=C1C=CC(n2cc(F)c(=O)[nH]c2=O)O1 (stereo not given) | 56.5% (inactive)
8 | COC(=O)C(Cc1cn(C(C)=O)c2ccccc12)P(=O)(OC)OC (stereo not given) | 100% (inactive)
9 | Oc1ccc(O)c(-c2ccccc2)c1 | 74.1% (inactive)
10 | N=c1sc2ccccc2n1CC(=O)O | 105% (inactive)
11 | O=[N+]([O-])c1cccc2ccc(N/N=C/c3ccccc3O)nc12 | 68.4% (inactive) and 103% (inactive)
12 | COc1cc(Cl)ccc1C | -8.72% (active)
13 | Cc1ccc(C(=O)c2ccc(C)cc2)cc1 | 99.8% (inactive) and 107% (inactive)
14 | CC(=O)Oc1ccc(C2(c3ccc(OC(C)=O)cc3)C(=O)Nc3ccccc32)cc1 | 67.6% (inactive) and 63% (inactive)
15 | COc1cc2c(cc1O)C(=O)CCCC2 | 96.9% (inactive)
16 | O=[N+]([O-])c1ccc(N/N=C/C2CCCCCC2)c([N+](=O)[O-])c1 | 70.4% (inactive)
17 | CC(=O)c1cccc(OC(=O)c2ccccc2)c1 | 109% (inactive)
18 | O=C(O)c1cc(=O)[nH]c(=O)[nH]1 | 94.7% (inactive) and 95.2% (inactive)
19 | COc1ccc(CCn2cnn3c(=O)c4ccccc4nc3c2=O)cc1OC | 101% (inactive) and 109% (inactive)
20 | COc1ccc(COC=O)cc1 | 110% (inactive)

Row | Compound | growth
21 | COC(=O)c1nc(N)nc(C(=O)OC)c1C(=O)c1ccc(F)cc1 | 116% (inactive)
22 | Oc1cccnc1CN1CCOCC1 | 106% (inactive) and 97.3% (inactive)
23 | O=C1C=CC[C@H](/C=C/c2ccccc2)O1 | 33.4% (inactive) and -36.3% (active)
24 | N=C(N=C(N)N)N1CCOCC1 | 103% (inactive)
25 | N#CC(=S)Nc1ccc(Cl)c(Cl)c1 | 0.0372% (active)
26 | OCCCc1ccccc1 | 106% (inactive)
27 | COC(=O)CCOc1ccccc1 | 91.8% (inactive)
28 | CC1=CC(=O)c2cccc(NC3=NCCO3)c21 | 98.7% (inactive)
29 | CCCCCCCCCCCCCCCCC(=O)O | 112% (inactive)
30 | CC(C)(C)OC(=O)NCCc1ccc(N)cc1 | 105% (inactive)
31 | CCN(CC)CCNC(=O)c1ccc(NCN2C(=O)NC(c3ccccc3)(c3ccccc3)C2=O)cc1 | 107% (inactive) and 104% (inactive)
32 | CC1=CC(=O)C=CC1=Nc1ccc(N(C)C)cc1 | 96.6% (inactive) and 55.3% (inactive)
33 | CSc1nc(N)c(N)c(N)n1 | 110% (inactive)
34 | O=C(O)c1cccc(Br)c1 | 107% (inactive) and 108% (inactive)
35 | CCOC(=O)CN1CCC(C(=O)OCC)CC1 | 111% (inactive)
36 | CCCCOC1NC(=O)NC(=O)C1(F)C(=O)OCC (stereo not given) | 82% (inactive) and 67.4% (inactive)
37 | CCc1ccccc1-n1[nH]c(C)c(C=N)c1=O | 105% (inactive)
38 | O=S(=O)(O)c1ccc2cc(O)ccc2c1 | 106% (inactive)

Same assay, conditions: 50 µM

Row | Compound | growth
39 | S=c1nc[nH]c2nc[nH]c12 | 20.5% (inactive)

Same assay, conditions: 100 µM

Row | Compound | growth
40 | CS/C(=C\c1ccc(C(=O)c2ccc(C)cc2)n1C)S(C)=O (stereo not given) | 83.2% (inactive)
